Test results from PubChem BioAssay AID686979 (National Center for Advancing Translational Sciences (NCATS), 2013).
The campaign covered roughly 420,000 compounds. About 50,000 (12%) were called active. Where a call stands in place of a potency, no number is given. Roughly 26% stayed inconclusive and do not appear here. The sample holds actives, similar compounds and a random draw of the others, so the mix is not that of the screen. Calls follow the shape of the dose curve; as a rule, active = well fitted inhibition curve with a large enough effect; inconclusive = small, poorly fitted or top-dose-only effect; inactive = flat fitted curve, though single readings scatter.

Assay: qHTS for Inhibitors of human tyrosyl-DNA phosphodiesterase 1 (TDP1): qHTS in cells in presence of CPT; also: nearly all actives have a fitted effect of over 55% in size
Settings: chicken DT40 Tdp1-/-;hTDP1 cells + 20 nM CPT, ATP luminescence, 48 h; series mostly up to 46.2 µM
Procedure, shortened: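 Chicken DT40 Tdp1-/- cells complemented with human TDP1, 400 cells/well, exposed to compounds plus 20 nM camptothecin for at least 48 h at 37 C; viability read as ATP content by CellTiter-Glo luminescence.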
Potency is read from the fitted curve at half-maximal effect.

Row | SMILES | Potency | activity change, negative = growth inhibition
1 | CCOC(=O)C1CCN(C(=O)Cn2nc(C)c3c(C)n(-c4ccccc4)nc3c2=O)CC1 | inactive | –
2 | Clc1ccc(Cn2ncc3c(NCc4cccnc4)ncnc32)cc1 | 20.6 µM (active) | –
3 | O=S(=O)(Nc1ccccc1Br)c1cccs1 | inactive | –
4 | Cc1ccc(OCCOc2cccc(/C=N/NC(N)=O)c2)cc1 | inactive | –
5 | Cc1ccc(NC2CCCN(C(=O)CCC3(C)CC3)C2)cc1C (stereo unspecified) | inactive | –
6 | C=CCNC(=S)N/N=C/c1ccc(OCc2ccccc2)cc1 | inactive | –
7 | CN(C)c1ccc(/C=N\S(=O)(=O)c2ccccc2)cc1 | inactive | –
8 | CCc1cc2c(SCC(=O)Nc3ncc(Cl)c(C)c3Cl)ncnc2s1 | inactive | –
9 | CCC1(CC)NC(=O)N(CC(=O)OCC(=O)c2cc(C)c(C)cc2C)C1=O | inactive | –
10 | O=C1C=C(c2cccc(Br)c2)C[C@@H](c2ccc(F)cc2)C1 | inactive | –
11 | O=C(NC1CC1)C1CCCN(C(=O)NC2CCCCC2)C1 (stereo unspecified) | inactive | –
12 | Cc1ccc(Cl)cc1N1CCN(C(=O)c2cccn3c(=O)c4cc(Cl)ccc4nc23)CC1 | inactive | –
13 | Cc1ccc(S(=O)(=O)NC2(C(F)(F)F)NC(=O)N(CCc3ccccc3)C2=O)cc1 (stereo unspecified) | inactive | –
14 | COc1ccc(CCNC(=O)CCCn2c(=O)c3ccccc3n(Cc3ccc(C)cc3)c2=O)cc1OC | 23.1 µM (active) | –
15 | Cc1cccc(C)c1NC(=O)C(c1ccccc1)N1CC(=O)Nc2ccccc21 (stereo unspecified) | inactive | –
16 | O=C1N[C@H](Cc2c[nH]c3ccccc23)COC(=O)[C@H](Cc2ccc(F)cc2)C/C=C\C[C@H]1CC(=O)N(CCO)Cc1ccccc1 | 23.1 µM (active) | –
17 | Cc1cc(OCC(=O)NC2CCN(C)CC2)ccc1[N+](=O)[O-] | inactive | –
18 | Cc1ccc(S(=O)(=O)NCCC(=O)NC2CCN(Cc3ccccc3)CC2)cc1 | inactive | –
19 | COc1ccc([C@H]2N[C@]3(CCCN(Cc4ccco4)C3=O)[C@H]3C(=O)N(C)C(=O)[C@@H]23)cc1 | inactive | –
20 | CN(C(=O)CSc1nnc(-c2ccc(C(C)(C)C)cc2)n1C)C1CCS(=O)(=O)C1 (stereo unspecified) | inactive | –
21 | CCc1nc2ccc(C(=O)Nc3cc(-c4ccccc4)ccc3OC)cn2c1N(CC)CC(=O)N(C)C | 14.6 µM (active) | –
22 | O=C(Nc1ccc(S(=O)(=O)Nc2nccs2)cc1)c1cc(-c2ccncc2)nc2ccccc12 | inactive | –
23 | Cc1ccc(S(=O)(=O)n2oc(=O)c(C3CCCCC3)c2N)cc1 | inactive | –
24 | O=C(CSc1nc2c(c(=O)[nH]1)CN(Cc1ccc(F)cc1)CC2)Nc1ccccc1Cl | inactive | –
25 | Cc1ccc(C(=O)O)cc1NC(=O)c1ccc(Cn2nc(C)c(Cl)c2C)o1 | inactive | –
26 | CCOCCCNC(=O)c1cc2c(=O)n3ccccc3nc2s1 | inactive | –

Row | SMILES | Potency | activity change, negative = growth inhibition
27 | CC(=O)Nc1ccc(C(=O)N(C2=NC(C)CS2)c2ccc(Cl)cc2)cc1 (stereo unspecified) | inactive | –
28 | COc1ccc(C(=O)NNc2cc(C)nc(NNC(=O)c3ccc(OC)cc3)n2)cc1 | inactive | –
29 | CC(C)[C@H](NC(=O)N1CCn2c1nc1ccccc12)C(=O)NC1CC1 | inactive | –
30 | CCn1cc(CN2CCC(C(=O)Nc3cccc(-c4cccc(Cl)c4)c3)CC2)c(C)n1 | 13 µM (active) | –
31 | CSc1nc2ccc(S(=O)(=O)N3CCc4ccccc43)cc2s1 | 16.4 µM (active) | –
32 | CCCCN(C(=O)CSCC(=O)Nc1ccc(OC)cc1)c1c(N)n(CCC)c(=O)[nH]c1=O | inactive | –
33 | O=C(CNC(=O)[C@@H]1Cc2ccccc2CN1)NC1CCCCC1 | inactive | –
34 | O=C(CCC(=O)n1ncc2ccccc21)NCc1ccccc1Cl | inactive | –
35 | CC(=O)Nc1ccc(NC(=O)C2CCCN2S(=O)(=O)c2cccc(C(F)(F)F)c2)cc1 (stereo unspecified) | inactive | –
36 | COc1cc(NC(=O)c2cc3ccc4cccnc4c3[nH]2)cc(OC)c1OC | inactive | –
37 | CCN(CC)CCNCC(=O)Nc1ccc(Oc2ccccc2)cc1 | inactive | –
38 | Cc1ccc2c(c1)-c1c(cnn1CC(=O)Nc1ccccc1C#N)CO2 | inactive | –
39 | CN(C(=O)c1cccc(NC(=O)Cc2ccc(NC(=O)C3CCCN(C(=O)C4CC4)C3)cc2)c1)C1CC1 (stereo unspecified) | inactive | –
40 | CCCc1cc(=O)[nH]c(SCC(=O)Nc2sc3c(c2C#N)CCCC3)n1 | inactive | –
41 | CCOC(=O)/C=c1\s/c(=C\c2ccc(C#N)cc2)c(=O)n1CC(=O)Nc1cccc(C)c1C | 1.3 µM (active) | –
42 | S=C(Nc1ccc(Br)cc1Cl)NC1CCN(Cc2ccccc2)CC1 | 18.4 µM (active) | –
43 | Cc1cccc(C(=O)N2CCC(c3nc4ccccc4s3)CC2)c1 | inactive | –
44 | Cc1ccc(Nc2ncnc3c2cnn3C)c(C)c1 | inactive | –
45 | O=C(NC1CCCC1)C1c2ccccc2OCC(=O)N1Cc1ccccc1 (stereo unspecified) | inactive | –
46 | Cc1ccc(S(=O)(=O)Oc2ccc(/C=N/NC(=O)c3c(Cl)cnn3C)cc2)cc1 | inactive | –
47 | CCCN(CCC)S(=O)(=O)c1cc2c(cc1Br)CCN2C(=O)CC | 8.2 µM (active) | –
48 | CC(=O)c1ccc(Oc2cc(C)nc(-n3nc(C)cc3C)n2)cc1 | 0.731 µM (active) | –
49 | CCOC(=O)C(=CNc1cccc(C)n1)C(=O)OCC | inactive | –
50 | CCOc1ccc(CNC(=O)c2cc(-c3ccc(Cl)s3)nc3ccccc23)cc1 | 20.6 µM (active) | –
51 | O=C(NCCCn1ccnc1)Nc1ccc(Cl)cc1Cl | inactive | –
52 | Cc1oc2ncnc(N3CCCCC3)c2c1C(=O)N1CCN(c2cccc(Cl)c2)CC1 | 16.4 µM (active) | –

Row | SMILES | Potency | activity change, negative = growth inhibition
53 | CCN(CC)Cc1cc(C(C)=O)ccc1O | inactive | –
54 | CC(=O)NC(CC(=O)Nc1cccc(S(=O)(=O)N2CCCC2)c1)c1ccccc1 (stereo unspecified) | inactive | –
55 | CCCCN(CC(=O)NC(C)(C)C)C(=O)C(=O)Nc1ccc2c(c1)OCCO2 | inactive | –
56 | Cc1cc(C)n(-c2ccc(C(=O)O)cc2[N+](=O)[O-])n1 | inactive | –
57 | O=C(/C=C/c1ccco1)NC(=S)N1CCCCC1 | inactive | –
58 | COCCN(C(=O)c1ccco1)c1nnc(-c2ccc(OC)cc2)s1 | inactive | –
59 | O=C(NC1CCN(C(=S)Nc2ccc(Cl)cc2)CC1)C1CCCCC1 | inactive | –
60 | Clc1nc(NC2CCCC2)nc(N2CCOCC2)n1 | inactive | –
61 | Cc1cc(C)c(NC(=S)N2CCCC2C(=O)O)c(C)c1 (stereo unspecified) | inactive | –
62 | COC(=O)c1ccc(OC)c(Cn2c(=O)n(Cc3ccccc3)c(=O)c3c2c2cc(OC)ccc2n3C)c1 | inactive | –
63 | CCc1cc2c(N3CCN(c4nnc(CC)s4)CC3)ncnc2s1 | 10.3 µM (active) | –
64 | Cc1cccc(NS(=O)(=O)c2ccc([N+](=O)[O-])cc2)n1 | inactive | –
65 | Cc1ccc(NC(=O)N2CCC(C(=O)NCc3ccc(F)cc3)CC2)cc1 | inactive | –
66 | COc1cccc(CNC(=O)CCCC(=O)Nc2cccc([N+](=O)[O-])c2)c1 | inactive | –
67 | COC(=O)CNC(=O)c1ccccc1F | inactive | –
68 | C/C(=N\NC(=O)c1ccoc1C)c1ccccc1O | 10.3 µM (active) | –
69 | COc1ccc(CNC(=O)C2=Cc3cccc(OC)c3OC2)cc1OC | inactive | –
70 | O=C(CCCOc1ccc(Cl)cc1Cl)NNC(=O)C1CCC1 | inactive | –
71 | CC(=O)OC1CCC2(O)CC1(C)CCC1C2CC1(C)C (stereo unspecified) | inactive | –
72 | O=C(/C=C/c1ccc([N+](=O)[O-])o1)NNC(=O)c1ccc(F)cc1 | 3.26 µM (active) | –
73 | Cc1ccc(-c2ccnc(-n3ncc(C(=O)N(C)Cc4cccc5ncccc45)c3C3CC3)n2)o1 | – | 10% [at 9.04 µM] (inactive)
74 | COc1ccc(CCNC(=O)c2cc3cccc4c3n2CC(C)S4)c(OC)c1OC (stereo unspecified) | 20.6 µM (active) | –
75 | CCOc1ccc(C2C(C(=O)O)c3ccccc3C(=O)N2CCN2CCOCC2)cc1 (stereo unspecified) | inactive | –
76 | CC(=NNC(N)=O)C1CC2CCC1CC2 (stereo unspecified) | inactive | –
77 | O=C(c1ccc(Cl)cc1)n1nc(-c2cccnc2)nc1NCc1ccc(F)cc1 | inactive | –
78 | COc1ccc(S(=O)(=O)NCC(c2ccco2)N2CCOCC2)cc1 (stereo unspecified) | inactive | –

Row | SMILES | Potency | activity change, negative = growth inhibition
79 | Cc1cccc(S(=O)(=O)N(C)C[C@@H]2OCc3cnnn3CCCC(=O)N([C@H](C)CO)C[C@@H]2C)c1 | inactive | –
80 | CC(Sc1nc2c([nH]c3ccccc32)c(=O)n1C)c1ccccc1 (stereo unspecified) | 11.6 µM (active) | –
81 | Cc1ccc(N(Cc2cc3ccccc3[nH]c2=O)C(=O)c2cccs2)cc1 | inactive | –
82 | NC(=O)C1CC(=O)N(c2ccc(OCC(=O)NCc3ccccc3)cc2)C1 (stereo unspecified) | inactive | –
83 | CCOC(=O)CNC(=O)/C(=C\c1ccc(F)cc1)NC(=O)c1ccccc1 | inactive | –
84 | O=S(=O)(c1ccc(Cl)s1)N1CCC2(CC1)OCCO2 | inactive | –
85 | CN(C)c1ccc(NC(=O)CSc2n[nH]c(-c3ccco3)n2)cc1 | inactive | –
86 | CC1CCC(NC(=O)CNC(=O)c2ccc3ccccc3c2)CC1 (stereo unspecified) | inactive | –
87 | Cc1ccc(C)c(NC2=NCC(=O)N2c2ccc3c(c2)OCCO3)c1 | inactive | –
88 | CC(C)C(OC(=O)c1cccs1)C(=O)NC1CCCCC1 (stereo unspecified) | inactive | –
89 | COc1cccc(/C=C/c2ccc3ccccc3n2)c1OC(C)=O | inactive | –
90 | Cc1cccc([C@@H]2[C@@H]3C(=O)N(C)C(=O)[C@@H]3[C@@H]3C(=O)Nc4ccccc4C(=O)N23)c1 | inactive | –
91 | Cc1ccc(-c2nnc(Nc3ccc(C(=O)N(C)C)cc3)c3ccccc23)cc1S(N)(=O)=O | inactive | –
92 | Cc1ccc2nc(COc3cccc(NC(=O)Nc4ccc(C)c(Cl)c4)c3)cc(=O)n2c1 | inactive | –
93 | O=C(CN1CCN(S(=O)(=O)c2ccc3ccccc3c2)CC1)NC(=O)NC1CCCCC1 | inactive | –
94 | O=C(CN1C(=O)CCS(=O)(=O)c2ccccc21)NCc1ccc(F)cc1 | inactive | –
95 | Cc1ccc(CN(CC(=O)NCC2CCCO2)S(=O)(=O)c2ccc(C)cc2)cc1 (stereo unspecified) | inactive | –
96 | CC(Sc1nnc(-c2cccs2)n1C1CC1)C(=O)NCC1CCCO1 (stereo unspecified) | inactive | –
97 | CCCC(=O)NC(=S)Nc1ccc(CN2CCOCC2)cc1 | inactive | –
98 | O=C(Nc1ccccc1)c1ccco1 | inactive | –
99 | CN(C)C(=O)c1cccc(-c2cnc3c(NC=O)cc(-c4ccc(C(=O)N5CCOCC5)cc4)cn23)c1 | 29.1 µM (active) | –
100 | Cc1nn(CC#N)c(=O)n1N(C)c1ncc(C(F)(F)F)cc1Cl | inactive | –
101 | CCc1nc(-c2cc(S(=O)(=O)N3CCN(c4ccc(OC)cc4)CC3)ccc2OC)no1 | inactive | –
